From PubChem
Shown are actives, neighbours in structure and some others; about 0.71% of the full set was active somewhere.
PI4K2A inh: inhibitors of human PI4K2A; Q9BTU6; purified PI4K2A, ADP-Glo luminescence, 1 h; stronger effect = lower value; activity change, negative = inhibition, % at 76.9 µM; actives 0.13% (n = 420,000); in the data active means activity change below about -50%; inconclusive means mostly about -30% to -49%
Target sequence (Q9BTU6 whole entry, looked up): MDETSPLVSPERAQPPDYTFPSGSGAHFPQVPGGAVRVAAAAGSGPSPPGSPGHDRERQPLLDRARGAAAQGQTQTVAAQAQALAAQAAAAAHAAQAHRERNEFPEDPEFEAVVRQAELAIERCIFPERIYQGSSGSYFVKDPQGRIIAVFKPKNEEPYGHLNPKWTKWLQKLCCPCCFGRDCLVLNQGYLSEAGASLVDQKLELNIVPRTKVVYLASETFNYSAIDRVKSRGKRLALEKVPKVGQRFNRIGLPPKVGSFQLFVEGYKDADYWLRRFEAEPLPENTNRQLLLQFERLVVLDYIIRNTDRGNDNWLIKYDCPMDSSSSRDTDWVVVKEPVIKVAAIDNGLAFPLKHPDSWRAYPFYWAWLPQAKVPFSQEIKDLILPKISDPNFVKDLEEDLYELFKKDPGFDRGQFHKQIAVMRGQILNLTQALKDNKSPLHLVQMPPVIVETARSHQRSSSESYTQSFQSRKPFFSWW
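PI4K2A activity was measured by ADP-Glo luminescence: enzyme (4 ug/mL stock) and phosphatidylinositol (1.2 mM stock) in Tris pH 7.5/MgCl2/EGTA/Triton X-100 buffer were reacted with ATP (300 microM stock) for one hour at ambient temperature.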
USP2a inh: inhibitors of human ubiquitin-specific protease USP2a; actives 0.01% (n = 330,000); USP2 core, Ub-CHOP2 coupled fluorogenic reporter, 485/531; Potency, µM (doses to about 38.3 µM), actives largely listed as inhibitors; O75604
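Cell-free coupled assay: 10nM USP2 core preincubated 30min RT with compound in Tris-HCl pH 8.0/CaCl2/CHAPS buffer, then 25nM Ub-CHOP2 and 25nM reporter substrate; fluorescence (Ex 485/Em 531) read after 60min RT, normalized to NEM inhibition, concentration-response curves fitted.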
FBPA coupling cs: counter-screen for Giardia aldolase inhibitors: coupling enzyme system. coupling enzyme system counterscreen, AmpLite Red fluorescence. actives 0.67% (n = 290,000). activity change, negative = inhibition, % at 58.2 µM, hits read low; in the data active means activity change below about -30%
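First, compound is pin-transferred into glyceraldehyde-3-phosphate coupling-enzyme reagent at 57.5 uM final and held 10 min at RT. Next, substrate, coupling system and AmpLite Red are added. After 20 min RT, fluorescence (525/598 nm) is read.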
USP1 inh: blocks the human USP1/UAF1 deubiquitinase complex | Potency, µM (top dose mostly 57.1 µM), actives largely listed as inhibitors | recombinant USP1/UAF1, Ub-Rhodamine cleavage fluorescence | AID 743255 | actives 0.23% (n = 390,000) | O94782; further: nearly all actives have a fitted effect of over 60% in size
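Step one: compound is pinned into 1nM USP1/UAF1 in HEPES pH 7.8 buffer with TCEP. Step two: 15 min room-temperature incubation. Step three: Ub-Rho (150nM final) starts cleavage, tracked by fluorescence over six one-minute reads.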
Eya2 inh: blocks the phosphatase activity of human Eya2; O00167; recombinant Eya2, OMFP fluorescence dephosphorylation (OMFP is methylfluorescein phosphate); Potency, µM (doses to about 76.9 µM), actives largely listed as inhibitors; actives 0.006% (n = 330,000); AID 488837
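Eya2 protein (added as 0.2 uM solution) was preincubated with compound for 10 min at ambient temperature in 50 mM HEPES pH 7.5, 50 mM NaCl, 5 uM MgCl2, 0.05% BSA, 1 mM DTT. OMFP (added at 50 uM) then reacted 10 min; fluorescence read at 485/525 nm.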
GALK inhibitor: inhibitors of human galactokinase; P51570; Purified GALK, Kinase-Glo residual ATP luminescence; Potency, µM (doses to about 57.5 µM), usual class: inhibitors; actives 0.007% (n = 270,000); AID 1868
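Compounds were pin-transferred into ATP buffer (35 uM final), then GALK plus galactose (5 nM, 100 uM final) was added. After 1 h at room temperature, Kinase-Glo Plus was added and luminescence read after 10 min.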
Each line names hits and unclear results; the compound was inactive in the other large screens; ! = a repeat was not active. Unless noted, the call rests on the fitted dose curve; in most records, active means well fitted curve in the direction sought with a large enough effect; inconclusive means small, poorly fitted or top-dose-only effect, or another doubt; inactive means no such curve, though single readings can be large; an effect the other way counts as inactive or inconclusive.

CN1CCc2cc3c(c4c2[C@H]1Cc1ccccc1-4)OCO3	FBPA coupling cs -33 (no result: PI4K2A inh, USP2a inh, USP1 inh, Eya2 inh, GALK inhibitor)
COc1cc2c(cc1O)C[C@H]1NCCc3cc4c(c-2c31)OCO4	FBPA coupling cs -31, USP1 inh inconclusive (no result: GALK inhibitor)
CC1=NCCc2c1[nH]c1cc(O)ccc21	USP2a inh inconclusive, USP1 inh 25µM, Eya2 inh inconclusive (no result: GALK inhibitor)
CC1CCCN(c2ccc(C(=O)N3CCC4(CC3)OCCO4)cc2[N+](=O)[O-])C1 (centres undefined)	none
ClCCN1CCCC1	none (no result: USP2a inh, FBPA coupling cs, USP1 inh, Eya2 inh, GALK inhibitor)
Cc1ccc(/C=C2\C(=O)NC(=S)N(c3ccc(F)cc3)C2=O)o1	USP1 inh inconclusive
C[C@]12CC[C@H]3[C@@H](CCC4=CC(=O)CC[C@@H]43)[C@@H]1CC[C@@H]2OC(=O)CCc1ccco1	none (no result: USP2a inh, FBPA coupling cs, USP1 inh, Eya2 inh, GALK inhibitor)
CC[N+]1(CC)CCC(OC(=O)C(O)(c2ccccc2)c2ccccc2)C1 (centres undefined)	none (no result: USP2a inh, FBPA coupling cs, USP1 inh, Eya2 inh, GALK inhibitor)
Cc1cc(C)cc(N2C(=O)NC(=O)/C(=C\c3cccn3-c3ccc(Cl)cc3)C2=O)c1	PI4K2A inh -50
CN1CCN(c2nc(Cl)ncc2F)CC1	none
CC(C)N1CCN(c2ccc(O)cc2)CC1	FBPA coupling cs -51
Cc1cc(C)cc(N2C(=O)NC(=O)/C(=C\c3cccn3-c3ccccc3)C2=O)c1	none
CCN1C(=O)NC(=O)/C(=C/c2cc(C)n(-c3sc(C)c(C)c3C#N)c2C)C1=O	FBPA coupling cs -37
COc1ccc(-n2c(O)c(/C=C/C=Nc3ccccc3)c(=O)[nH]c2=O)cc1	USP2a inh inconclusive, USP1 inh 32µM, Eya2 inh inconclusive
CN1C(=O)/C(=C/c2cccn2-c2ccc3ccccc3c2)C(=O)NC1=S	PI4K2A inh -61
CC[C@H](C)/C=C(C)/C=C/C1=CC2=C(Cl)C(=O)[C@](C)(OC(C)=O)C(=O)C2=CO1	PI4K2A inh inconclusive, USP1 inh 25µM (no result: FBPA coupling cs, GALK inhibitor)
COc1ccc(C(=O)N2CCC3(CC2)OCCO3)cc1	none
CN1CCN(c2ncc(C=O)s2)CC1	FBPA coupling cs -37
CCCCn1c(NS(=O)(=O)c2ccc(C)cc2)c(C(=O)OCC)c2nc3ccccc3nc21	USP1 inh inconclusive
Cc1ccc(N2C(=O)NC(=O)/C(=C\c3cc(C)n(-c4sc5c(c4C#N)CCCC5)c3C)C2=O)cc1	USP1 inh 28µM
O=C(O)Cc1cccnc1C(=O)O	FBPA coupling cs -68 (no result: PI4K2A inh, USP2a inh, USP1 inh, Eya2 inh, GALK inhibitor)
Cc1ccc2c(c1)C1CN(C)CCC1N2 (centres undefined)	none (no result: USP2a inh, FBPA coupling cs, USP1 inh, Eya2 inh, GALK inhibitor)
COc1ccc(OCC(=O)N2CCN(C(C)C)CC2)cc1	none
CCCCn1c(NC(=O)c2ccco2)c(C(=O)OCC)c2nc3ccccc3nc21	PI4K2A inh inconclusive, FBPA coupling cs -46, USP1 inh 25µM
CN1CC[C@]2(C)c3cc(O)ccc3N(C)[C@@H]12	FBPA coupling cs -69 (no result: PI4K2A inh, USP2a inh, USP1 inh, Eya2 inh, GALK inhibitor)
CCOC(=O)C1(c2ccccc2)CCN(CCc2ccc(N)cc2)CC1	none (no result: USP2a inh, FBPA coupling cs, USP1 inh, Eya2 inh, GALK inhibitor)
O=C(c1ccc2nc(-c3ccco3)c(-c3ccco3)nc2c1)N1CCC2(CC1)OCCO2	FBPA coupling cs -45
CN(C)C1C(=O)C(C(N)=O)=C(O)[C@@]2(O)C(=O)C3=C(O)c4c(O)cccc4[C@](C)(O)C3C(O)C12 (some centres undefined)	none (no result: PI4K2A inh, USP2a inh, USP1 inh, Eya2 inh, GALK inhibitor)
CCOc1ccc(N(C(C)C(=O)Nc2cc(Cl)ccc2OC)S(C)(=O)=O)cc1 (centres undefined)	USP1 inh inconclusive (no result: USP2a inh, FBPA coupling cs, Eya2 inh, GALK inhibitor)
O=C1C=Cc2ccccc2C1=O	FBPA coupling cs -82 (no result: PI4K2A inh, USP1 inh)
CCOC(=O)C1CCCN(c2ccc([N+](=O)[O-])c3nonc23)C1 (centres undefined)	USP2a inh inconclusive, USP1 inh 25µM, Eya2 inh inconclusive
CCCSP(=S)(OCC)Oc1ccc(Cl)cc1Cl (centres undefined)	none (no result: PI4K2A inh, USP2a inh, USP1 inh, Eya2 inh, GALK inhibitor)
CN(C)[C@@H]1C(=O)C(C(N)=O)=C(O)[C@@]2(O)C(=O)C3=C(O)c4c(O)cccc4[C@@](C)(O)[C@H]3[C@H](O)[C@@H]12	PI4K2A inh -63!, USP2a inh inconclusive, USP1 inh inconclusive
COc1cc2c(cc1OC)-c1c3c(cc4c1[C@@H](C2)N(C)CC4)OCO3	USP1 inh inconclusive (no result: GALK inhibitor)
